Assay [1] can be described thus: circadian clock period modulators, cell-based, LOPAC library, luminescence reporter (AID 2774).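 Also: values are relative to mean of DMSO wells on each plate.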 The following applies: circadian reporter cells, at 7 µM, actives lie on both sides.
The subject of assay [2] is Hepatitis C virus NS3 helicase. The experiment in a line: HCV NS3 helicase inhibitors, primary screen, biochemical, fluorescence polarization, LOPAC1280 library (AID 687035; in the data active = inhibition above about 37%). The following applies: Purified HCV NS3 helicase, Cy5-dT15 ssDNA binding fluorescence polarization; stronger effect = higher value; concentration not given here. A general note: In fluorescence polarisation assays a small probe gives low polarisation when free and higher when bound to something large.

A short description of assay [3]: Cy5 fluorescence quenching or enhancement artefacts, artefact control for HCV NS3 helicase inhibitor project, biochemical, LOPAC1280 (AID 687037). The following applies: Cy5-DNA-NS3h complex fluorescence interference counterscreen.
A short description of assay [4]: sensitizers of A549 cells to miR-34 induction, primary screen, imaging, A549 dox-inducible miR-34, nuclei and caspase counts (AID 1347080;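 active = compounds whose cell count with miR-34 switched on is under 0.7 times the count with it off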). The following applies: A549 miR-34 inducible, Hoechst nuclei count, 48 h.
Assay [5] is described as follows: phospholipid biosynthesis inhibitors in animal cells, primary screen, cell-based, LOPAC library, screen 4 (AID 1347384). As to conditions: phospholipid biosynthesis inhibition screen, at 10 µM.
The nature of assay [6]: viability rescue of complex I mutant cybrids, primary screen, cell-based, galactose medium, ATP luminescence (AID 1645843;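 active = z-score of at least 1.8 in each of two replicates, scored against plate mean and spread of sample wells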;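 also: positive z means more ATP and so rescue of galactose-driven cybrid death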). The following applies: complex I mutant cybrid cells, 72 h, stronger effect = higher value.
The mark [7] stands for this setting: stronger effect = lower value, cell number ratio, induced over uninduced.
Where [8] appears, read: measured here: relative caspase fold change +Dox/-Dox.
Where [9] appears, read: measured here: total cells with miR-34 induction, stronger effect = lower value.
[10] abbreviates: measured here: total cells without miR-34 induction.

Activity calls are given as the source filed them. Unless noted, no rule for the calls is given here.

As a reminder, the inhibition is the relative decrease from the control value, in per cent. In the case of `CC1(C)CCC(NC(=O)[C@@H](N)CCC(=O)O)CC1`, the period change in assay [1] is -0.095 h (inactive). Besides, the inhibition in assay [2] is -6% (inactive). The fluorescence ratio (interference) in assay [3] was 1 (inactive). Besides, the values for the fold change in assay [4] (setting [7]) and in assay [4] (setting [8]) were 1.1 (inactive) and 1.15, respectively. Further, the cell count in assay [4] (setting [9]) is 11000; in assay [4] (setting [10]), 9970. The outcome in assay [5] was inactive. For the same molecule, the z-score in assay [6] is 0.125 (inactive).

Consider `CC(N)=O`, for which the period change in assay [1] was -0.19 h (inactive). For the same molecule, in assay [2], the inhibition is 0% (inactive). The fluorescence ratio (interference) in assay [3] is 0.9 (inactive). The fold change was 1.08 (inactive) in assay [4] (setting [7]) and 1.34 in assay [4] (setting [8]). Moreover, the cell count was determined as 10600 in assay [4] (setting [9]) and 9870 in assay [4] (setting [10]). Also, in assay [5], the molecule was classed as inactive. Further, the z-score in assay [6] is 1.1 (inactive).

Consider `NOCC(=O)O`, for which the period change in assay [1] is -0.075 h (inactive). The inhibition in assay [2] was -1% (inactive). In addition, the fluorescence ratio (interference) in assay [3] is 1 (inactive). Further, the figures for the fold change in assay [4] (setting [7]) and in assay [4] (setting [8]) were 1.12 (inactive) and 1.94, respectively. Further, the cell count in assay [4] (setting [9]) was found to be 9990; in assay [4] (setting [10]) it was 8920. The outcome in assay [5] was inactive. For the same molecule, the z-score in assay [6] is 0.555 (inactive).

For `CCCCOC(=O)NS(=O)(=O)c1sc(CC(C)C)cc1-c1ccc(Cn2c(CC)nc3c(C)cc(C)nc32)cc1`, the period change in assay [1] is -0.005 h (inactive). Besides, in assay [2], the inhibition is -1% (inactive). Further, the fluorescence ratio (interference) in assay [3] was 1 (inactive). Besides, the results for the fold change in assay [4] (setting [7]) and in assay [4] (setting [8]) were 0.772 (inactive) and 0.69, respectively. Also, the cell count in assay [4] (setting [9]) came to 4700; in assay [4] (setting [10]), 6080. In assay [5], the molecule was called inactive. Further, the z-score in assay [6] is -1.28 (inactive).

Consider `CCCCCCC/C=C\CCCCCCCCC(=O)O`, for which, in assay [1], the period change was 0.02 h (inactive). For the same molecule, the inhibition in assay [2] is -4% (inactive). Further, in assay [3], the fluorescence ratio (interference) was 0.9 (inactive). Moreover, the fold change in assay [4] (setting [7]) is 1.08 (inactive); in assay [4] (setting [8]) it was 0.494. Further, the cell count in assay [4] (setting [9]) is 10900; in assay [4] (setting [10]), 10100. In assay [5], the call was inactive. For the same molecule, in assay [6], the z-score is 0.87 (inactive).

On to `COc1cc(CC(=O)O)ccc1O`, for which the period change in assay [1] is 0.03 h (inactive). Also, the inhibition in assay [2] was 1% (inactive). Besides, in assay [3], the fluorescence ratio (interference) is 1 (inactive). Also, the fold change is 1.05 (inactive) in assay [4] (setting [7]) and 0.734 in assay [4] (setting [8]). For the same molecule, the cell count worked out at 10100 in assay [4] (setting [9]) and 9570 in assay [4] (setting [10]). In addition, in assay [5], the molecule was classed as inactive. Also, in assay [6], the z-score is 0.08 (inactive).

`CC1C(=O)N(C)C(=O)c2nc[nH]c21` (configuration not stated): in assay [1], the period change was 0.13 h (inactive). Also, in assay [2], the inhibition was -3% (inactive). For the same molecule, the fluorescence ratio (interference) in assay [3] was 0.9 (inactive). Moreover, the results for the fold change in assay [4] (setting [7]) and in assay [4] (setting [8]) were 0.928 (inactive) and 1.21, respectively. The cell count in assay [4] (setting [9]) amounted to 9940; in assay [4] (setting [10]), 10700. In addition, the outcome in assay [5] was inactive. Besides, the z-score in assay [6] was 0.22 (inactive).

As to `Oc1ccc(C2CNCc3sccc32)cc1O` (configuration not stated), in assay [1], the period change was 0.045 h (inactive). For the same molecule, the inhibition in assay [2] is 5% (inactive). Besides, in assay [3], the fluorescence ratio (interference) was 1 (inactive). Further, the fold change in assay [4] (setting [7]) was 0.942 (inactive); in assay [4] (setting [8]) it was 1.38. In addition, the cell count in assay [4] (setting [9]) was 10000; in assay [4] (setting [10]) it was 10600. Also, the result in assay [5] was inactive. Besides, the z-score in assay [6] was -1.29 (inactive).

Consider `O=C(Nc1cccc(C(=O)Nc2ccc(S(=O)(=O)O)c3cc(S(=O)(=O)O)cc(S(=O)(=O)O)c23)c1)Nc1cccc(C(=O)Nc2ccc(S(=O)(=O)O)c3cc(S(=O)(=O)O)cc(S(=O)(=O)O)c23)c1`, for which the period change in assay [1] is -0.03 h (inactive). In addition, the inhibition in assay [2] is 91% (active). For the same molecule, the fluorescence ratio (interference) in assay [3] is 1.1 (inactive). In addition, the fold change in assay [4] (setting [7]) was 1.05 (inactive); in assay [4] (setting [8]) it was 0.567. In addition, the results for the cell count in assay [4] (setting [9]) and in assay [4] (setting [10]) were 9650 and 9220, respectively. Also, the molecule was classed as inactive in assay [5]. The z-score in assay [6] was 0.865 (inactive).

For the molecule `CNCC[C@H](Oc1ccc(C(F)(F)F)cc1)c1ccccc1`, the period change in assay [1] was 0.185 h (inactive). In addition, the inhibition in assay [2] was -2% (inactive). In assay [3], the fluorescence ratio (interference) was 1 (inactive). Also, the fold change in assay [4] (setting [7]) was 1.08 (inactive); in assay [4] (setting [8]), 0.944. Further, the cell count in assay [4] (setting [9]) was determined as 7270; in assay [4] (setting [10]), 6730. Also, the molecule was classed as inactive in assay [5]. The z-score in assay [6] was -0.925 (inactive).

On to `CCCn1c(=O)c2[nH]c(-c3ccc(S(=O)(=O)O)cc3)nc2n(CCC)c1=O`, for which, in assay [1], the period change is -0.005 h (inactive). Further, the inhibition in assay [2] was 0% (inactive). The fluorescence ratio (interference) in assay [3] was 1 (inactive). For the same molecule, the fold change was 0.978 (inactive) in assay [4] (setting [7]) and 2.81 in assay [4] (setting [8]). The cell count in assay [4] (setting [9]) is 10100; in assay [4] (setting [10]) it was 10400. Further, in assay [5], the molecule was classed as inactive. Besides, the z-score in assay [6] was 0.43 (inactive).

With `CCC1(O)CC2CN(CCc3c([nH]c4ccccc34)[C@@](C(=O)OC)(c3cc4c(cc3OC)N(C)C3[C@]45CCN4CC=C[C@@](CC)([C@@H](OC(C)=O)[C@]3(O)C(=O)OC)[C@H]45)C2)C1` (some centres not stated), the period change in assay [1] is 0.43 h (inactive). For the same molecule, in assay [2], the inhibition is -2% (inactive). For the same molecule, the fluorescence ratio (interference) in assay [3] is 1 (inactive). Moreover, the fold change in assay [4] (setting [7]) is 1.18 (inactive); in assay [4] (setting [8]) it was 0.644. For the same molecule, the cell count is 1680 in assay [4] (setting [9]) and 1430 in assay [4] (setting [10]). In addition, the result in assay [5] was inactive. Also, the z-score in assay [6] is -1.17 (inactive).

Regarding `C=CCN1CCc2c(cc(O)c(O)c2Br)[C@@H](c2ccccc2)C1`, the period change in assay [1] is 0.175 h (inactive). Further, in assay [2], the inhibition was -2% (inactive). Moreover, in assay [3], the fluorescence ratio (interference) is 1 (inactive). Besides, the results for the fold change in assay [4] (setting [7]) and in assay [4] (setting [8]) were 1.09 (inactive) and 2.06, respectively. Besides, the cell count came out at 5920 in assay [4] (setting [9]) and 5430 in assay [4] (setting [10]). Besides, the molecule was called inactive in assay [5]. In assay [6], the z-score was -1.42 (inactive).

As for `CCC1(O)CC2CN(CCc3c([nH]c4ccccc34)[C@@](C(=O)OC)(c3cc4c(cc3OC)N(C=O)C3[C@]45CCN4CC=C[C@@](CC)([C@@H](OC(C)=O)[C@]3(O)C(=O)OC)[C@H]45)C2)C1` (some centres not stated), in assay [1], the period change is 0.81 h (active). In addition, in assay [2], the inhibition was 2% (inactive). In addition, the fluorescence ratio (interference) in assay [3] was 1 (inactive). For the same molecule, the results for the fold change in assay [4] (setting [7]) and in assay [4] (setting [8]) were 1.3 (inactive) and 1.29, respectively. Besides, the cell count in assay [4] (setting [9]) was found to be 1490; in assay [4] (setting [10]), 1140. Further, the outcome in assay [5] was inactive. In assay [6], the z-score is -0.935 (inactive).

As to `COC1=C(OC)C(=O)c2ccccc2C1=O`, the period change in assay [1] was -0.205 h (inactive). The inhibition in assay [2] is -1% (inactive). In assay [3], the fluorescence ratio (interference) is 1 (inactive). Besides, the fold change in assay [4] (setting [7]) was 1.45 (inactive); in assay [4] (setting [8]) it was 1.7. The cell count in assay [4] (setting [9]) turned out to be 1290; in assay [4] (setting [10]), 890. The molecule was called inactive in assay [5]. Besides, the z-score in assay [6] is -1.04 (inactive).

For `OC1(c2ccc(Cl)cc2)CCN(Cc2c[nH]c3ccccc23)CC1`, the period change in assay [1] is 0.165 h (inactive). For the same molecule, in assay [2], the inhibition is -8% (inactive). Further, the fluorescence ratio (interference) in assay [3] is 0.9 (inactive). The fold change is 1.01 (inactive) in assay [4] (setting [7]) and 1.16 in assay [4] (setting [8]). The values for the cell count in assay [4] (setting [9]) and in assay [4] (setting [10]) were 7020 and 6940, respectively. For the same molecule, the molecule was called inactive in assay [5]. In addition, the z-score in assay [6] is -0.735 (inactive).

Take `NC(CCCP(=O)(O)O)C(=O)O` (configuration not stated): the period change in assay [1] is 0.105 h (inactive). Also, the inhibition in assay [2] was -3% (inactive). Further, the fluorescence ratio (interference) in assay [3] is 1 (inactive). The results for the fold change in assay [4] (setting [7]) and in assay [4] (setting [8]) were 1.08 (inactive) and 1.92, respectively. The cell count worked out at 10400 in assay [4] (setting [9]) and 9550 in assay [4] (setting [10]). Moreover, the call in assay [5] was inactive. Further, the z-score in assay [6] was 0.21 (inactive).

As for `CC(C)C[C@H](NC(=O)[C@H](O)[C@H](N)Cc1ccccc1)C(=O)O`, in assay [1], the period change was -0.01 h (inactive). Moreover, the inhibition in assay [2] is -2% (inactive). For the same molecule, the fluorescence ratio (interference) in assay [3] is 1 (inactive). Also, the fold change in assay [4] (setting [7]) was 1.02 (inactive); in assay [4] (setting [8]) it was 0.988. Further, the cell count came to 10100 in assay [4] (setting [9]) and 9920 in assay [4] (setting [10]). Also, the outcome in assay [5] was inactive. In addition, the z-score in assay [6] was 0.245 (inactive).

The values above are taken from PubChem BioAssay.
